Consider seven molecules from PubChem BioAssay (NCI).

Among the test systems are HCT-15 colon; HT29 colon; SNB-75 CNS; SNB-19 CNS; U251 CNS; PC-3 prostate; SK-MEL-5 melanoma; UACC-62 melanoma; LOX IMVI melanoma; SK-MEL-28 melanoma; SK-MEL-2 melanoma; EKVX NSCLC; SN12C renal; UO-31 renal; TK-10 renal; ACHN renal; CAKI-1 renal; A498 renal; CCRF-CEM leukemia; MOLT-4 leukemia.
Common to all, as to test: NCI-60 one-dose screen, 48 h (100 = growth as untreated, 0 = no growth, -100 = all killed)
Details in all cases: 10 µM unless noted

This is part of a sample that, as a whole, favours compounds with a hit. Of some 83,000 tested, about 20% had one in any assay.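 In brief: 96-well plates, 48 h treatment, single concentration, percent growth endpoint.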 A number with no mark means an inactive call. Calls of active or inactive are those of the source. The calls were made as follows: active = growth percent below 10; inactive = the rest.

In the case of `O=C(Nc1ncc(Cc2ccccc2)s1)c1sc2ccccc2c1Cl`, the growth in the experiment with HCT-15 colon is 26.5%; in the experiment on HT29 colon, 12.3%; in the experiment with SNB-75 CNS, -1.11% (active); in the experiment on SNB-19 CNS, 52.6%; in the experiment with U251 CNS it was 21.4%; with PC-3 prostate, 27%. Besides, the growth is 3.74% (active) in the experiment on SK-MEL-5 melanoma; 12.1% in the experiment with UACC-62 melanoma; 46.9% in the experiment with LOX IMVI melanoma; 59.4% in the experiment with SK-MEL-28 melanoma; 20.8% in the experiment with SK-MEL-2 melanoma; 30.2% in the experiment on EKVX NSCLC. The growth in the experiment on SN12C renal is 39.5%; in the experiment with UO-31 renal it was 39%; in the experiment with TK-10 renal, 38.8%; with ACHN renal, 39.8%; with CAKI-1 renal, 29.5%; in the experiment on A498 renal, 15.1%. For the same molecule, the results for the growth with CCRF-CEM leukemia and in the experiment with MOLT-4 leukemia were 18.8% and 31.4%, respectively.
As for `O=S(Nc1ccccc1)c1ccc(Cl)cc1` (stereo not given), the growth in the experiment on HCT-15 colon is 109%; in the experiment on HT29 colon it was 102%; with SNB-75 CNS, 83.2%; in the experiment with SNB-19 CNS, 96.8%; with U251 CNS it was 95.1%; in the experiment on PC-3 prostate, 89.8%. Besides, the growth was 99.8% in the experiment on SK-MEL-5 melanoma; 90.4% in the experiment on UACC-62 melanoma; 100% in the experiment on LOX IMVI melanoma; 107% in the experiment on SK-MEL-28 melanoma; 95.2% in the experiment on SK-MEL-2 melanoma; 102% in the experiment on EKVX NSCLC. Further, the growth in the experiment with SN12C renal was 102%; with UO-31 renal, 85.7%; in the experiment with TK-10 renal it was 103%; in the experiment with ACHN renal, 94.5%; in the experiment with CAKI-1 renal it was 95.5%; with A498 renal, 95.8%. Besides, the growth in the experiment with CCRF-CEM leukemia is 95.7%; with MOLT-4 leukemia, 85.7%.
For the molecule `CC1(C)N=C(N)N=C(N)N1c1cc(Cl)ccc1Cl`, the growth in the experiment with HCT-15 colon was 13%; in the experiment with HT29 colon, 24.8%; with SNB-75 CNS, 118%; with SNB-19 CNS, 92.6%; with U251 CNS it was 80%; in the experiment with PC-3 prostate it was 101%. The growth is 98.1% with SK-MEL-5 melanoma; 88.7% in the experiment on UACC-62 melanoma; 70.2% with LOX IMVI melanoma; 106% in the experiment with SK-MEL-28 melanoma; 19.5% in the experiment with SK-MEL-2 melanoma; 99.7% with EKVX NSCLC. Besides, the growth was 90.4% in the experiment with SN12C renal; 91% in the experiment on UO-31 renal; 94% in the experiment on TK-10 renal; -25.2% (active) in the experiment on ACHN renal; 9.84% (active) in the experiment on CAKI-1 renal; 83.8% with A498 renal. The growth was 96.1% with CCRF-CEM leukemia and 71.1% with MOLT-4 leukemia.
Consider `C=C1C(=O)O[C@H]2[C@H]1CC/C(COC(=O)/C=C\C(=O)NCc1ccc(Cn3c(=O)sn(CCCCl)c3=O)cc1)=C\CC[C@@]1(C)O[C@@H]21`, for which the growth in the experiment on HCT-15 colon is 30.8%; in the experiment with HT29 colon, 46.9%; in the experiment with SNB-75 CNS it was 88.5%; in the experiment on SNB-19 CNS it was 94.8%; with U251 CNS, 79.6%; in the experiment on PC-3 prostate it was 76.9%. In addition, the growth in the experiment with SK-MEL-5 melanoma was 102%; with UACC-62 melanoma it was 65.1%; in the experiment on LOX IMVI melanoma, 64.2%; in the experiment on SK-MEL-28 melanoma, 100%; with SK-MEL-2 melanoma, 83.4%; in the experiment with EKVX NSCLC, 94.1%. In addition, the growth with SN12C renal was 64.9%; in the experiment on UO-31 renal, 53.1%; with TK-10 renal, 57.7%; in the experiment on ACHN renal, 40.2%; in the experiment on CAKI-1 renal, 51.6%; with A498 renal, 103%. The growth in the experiment on CCRF-CEM leukemia is 1.6% (active); in the experiment on MOLT-4 leukemia, 60.7%.
As for `Cc1ccc2cnc(N)c(C#Cc3cc(C(=O)Nc4ccc(CN5CCN(C)CC5)c(C(F)(F)F)c4)cnc3C)c2c1`, the growth with HCT-15 colon is -40.5% (active); in the experiment with HT29 colon, -62.7% (active); in the experiment on SNB-75 CNS it was -17.1% (active); with SNB-19 CNS, 17.4%; in the experiment with U251 CNS it was -80.7% (active); in the experiment with PC-3 prostate, -86.9% (active). Besides, the growth in the experiment on SK-MEL-5 melanoma is 26.8%; in the experiment on UACC-62 melanoma it was 7.26% (active); in the experiment with LOX IMVI melanoma it was -71% (active); in the experiment on SK-MEL-28 melanoma it was -84.9% (active); with SK-MEL-2 melanoma, 6.23% (active); with EKVX NSCLC it was 12.6%. The growth in the experiment on SN12C renal was 2.6% (active); with UO-31 renal, -82% (active); in the experiment on TK-10 renal it was 39.7%; in the experiment with ACHN renal, -100% (active); in the experiment with CAKI-1 renal, -35.7% (active); in the experiment with A498 renal, -75.9% (active). Further, the growth in the experiment on CCRF-CEM leukemia was -34.8% (active); with MOLT-4 leukemia, -5.68% (active).
For `COc1cc(-c2ccc[nH]2)[nH]c1/C=C1\N=C(C)C(CC(=O)OCC(C)(C)C)=C1C`, the growth is -78% (active) in the experiment on HCT-15 colon; -59.9% (active) in the experiment with HT29 colon; -23.8% (active) in the experiment with SNB-75 CNS; -33.3% (active) in the experiment on SNB-19 CNS; -95.6% (active) in the experiment with U251 CNS; -88.3% (active) in the experiment on PC-3 prostate. For the same molecule, the growth in the experiment with SK-MEL-5 melanoma is -95.7% (active); with UACC-62 melanoma, -82.6% (active); in the experiment with LOX IMVI melanoma, -88.3% (active); with SK-MEL-28 melanoma, -78.2% (active); with SK-MEL-2 melanoma it was -60.4% (active); with EKVX NSCLC it was -69.3% (active). For the same molecule, the growth in the experiment on SN12C renal is -75% (active); in the experiment with UO-31 renal, -86.5% (active); in the experiment on TK-10 renal, -89.9% (active); with ACHN renal, -83.2% (active); in the experiment with CAKI-1 renal, -78.8% (active); with A498 renal, -89.9% (active). Also, the growth with CCRF-CEM leukemia was -16.5% (active); with MOLT-4 leukemia it was -37% (active).
Turning to `C#CCOc1cccc(Nc2ncnc3c2ncn3C2CCN(C(=O)CCl)C2)c1` (stereo not given), the growth in the experiment on HCT-15 colon was 1.63% (active); in the experiment on HT29 colon it was -68.4% (active); with SNB-75 CNS, -3.65% (active); with SNB-19 CNS, 13.7%; in the experiment with U251 CNS, -92% (active); in the experiment with PC-3 prostate, -14.2% (active). In addition, the growth was -85.7% (active) with SK-MEL-5 melanoma; -66% (active) in the experiment on UACC-62 melanoma; -86.5% (active) in the experiment on LOX IMVI melanoma; -43.9% (active) with SK-MEL-28 melanoma; -0.328% (active) with SK-MEL-2 melanoma; 5.11% (active) in the experiment with EKVX NSCLC. For the same molecule, the growth with SN12C renal is -71.3% (active); in the experiment on UO-31 renal it was -97.8% (active); in the experiment on TK-10 renal it was -83.8% (active); with ACHN renal, -98.9% (active); with CAKI-1 renal, -97.4% (active); in the experiment on A498 renal, 85.9%. In addition, the results for the growth in the experiment with CCRF-CEM leukemia and in the experiment with MOLT-4 leukemia were -28% (active) and -26.8% (active), respectively.
